# Article PMC7826789 (International Journal of Molecular Sciences, 2021)
# Experiments:
# Conditions in all cases: Compound Concentration (nM):1000
# JNK1 = tested on: T1, JNK1
# T1 construct: gene MAPK8
# JNK2 = tested on: T2, JNK2
# T2 construct: gene MAPK9
# JNK3 = tested on: T3, JNK3
# T3 construct: gene MAPK10
# KIT(A829P) = tested on: KIT(A829P)
# KIT(D816H) = tested on: KIT(D816H)
# KIT(D816V) = tested on: KIT(D816V)
# KIT(L576P) = tested on: KIT(L576P)
# KIT(V559D) = tested on: KIT(V559D)
# KIT(V559D,T670I) = tested on: KIT(V559D,T670I)
# KIT(V559D,V654A) = tested on: KIT(V559D,V654A)
# KIT-autoinhibited = tested on: KIT-autoinhibited
# KIT = tested on: KIT
# LATS1 = tested on: LATS1
# LATS2 = tested on: LATS2
# LCK = tested on: LCK
# LIMK1 = tested on: LIMK1
# LIMK2 = tested on: LIMK2
# LKB1 = tested on: T4, LKB1
# T4 construct: gene STK11
# LOK = tested on: T5, LOK
# T5 construct: gene STK10
# LRRK2(G2019S) = tested on: LRRK2(G2019S)
# 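Note: KINOMEscan scanMAX binding as percent activity remaining versus control; lower means stronger binding.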
SMILES,Percent Control (JNK1),Percent Control (JNK2),Percent Control (JNK3),Percent Control (KIT(A829P)),Percent Control (KIT(D816H)),Percent Control (KIT(D816V)),Percent Control (KIT(L576P)),Percent Control (KIT(V559D)),"Percent Control (KIT(V559D,T670I))","Percent Control (KIT(V559D,V654A))",Percent Control (KIT-autoinhibited),Percent Control (KIT),Percent Control (LATS1),Percent Control (LATS2),Percent Control (LCK),Percent Control (LIMK1),Percent Control (LIMK2),Percent Control (LKB1),Percent Control (LOK),Percent Control (LRRK2(G2019S))
C/C(Nc1ccc(S(N)(=O)=O)cc1)=C1/C(=O)Nc2ccccc21 [GW335962X],32%,31%,30%,76%,73%,92%,90%,100%,80%,87%,28%,99%,100%,83%,91%,100%,94%,86%,79%,47%
COc1cc(/C=N/Nc2ncnc3[nH]ncc23)ccc1O [GW578748X],40%,49%,37%,36%,26%,22%,51%,44%,100%,52%,57%,56%,100%,52%,42%,100%,100%,100%,100%,49%
Cl.O=C(Nc1ccc(Oc2ccc3[nH]c(NC(=O)c4ccccc4)nc3c2)cc1)Nc1cc(C(F)(F)F)ccc1F [GW709042A],85%,99%,100%,20%,84%,79%,2.9%,0.8%,4.9%,20%,86%,1.4%,98%,85%,50%,95%,93%,100%,1%,68%
CC1=C(C(=O)Nc2ccc3[nH]ncc3c2)C(c2ccc(Cl)c(Cl)c2)CC(=O)N1 (centres unmarked) [GSK299115A],84%,73%,77%,79%,78%,94%,100%,100%,94%,100%,100%,100%,60%,1.5%,80%,94%,63%,100%,71%,100%
NS(=O)(=O)c1ccc(N/N=C2\C(=O)Nc3ccc(Cl)cc32)cc1 [GW280670X],84%,100%,100%,100%,100%,100%,67%,81%,100%,58%,42%,90%,100%,98%,96%,100%,100%,100%,100%,70%
C[C@@H](Oc1cc(-n2cnc3ccc(OC4CCN(C)CC4)cc32)sc1C(N)=O)c1ccccc1Cl [GSK579289A],82%,98%,96%,49%,1.7%,48%,31%,30%,41%,95%,81%,32%,100%,65%,82%,100%,100%,100%,3.3%,75%
CCc1ccc(Oc2nccc(-c3c(-c4ccc(F)cc4)ncn3C3CCNCC3)n2)cc1 [SB-242719],65%,15%,17%,94%,73%,100%,85%,95%,94%,74%,100%,83%,100%,70%,74%,75%,100%,84%,97%,83%
CCn1c(-c2nonc2N)nc2c(C#CC(C)(C)O)nc(OCCNC)cc21.Cl [GSK949675],97%,100%,96%,98%,22%,13%,100%,100%,100%,100%,100%,100%,65%,11%,100%,100%,100%,70%,100%,100%
COc1ccccc1-c1cc(/C=C2\C(=O)Nc3ncc(Br)cc32)cc(Br)c1O [GW442130X],52%,43%,30%,100%,100%,100%,76%,65%,100%,62%,100%,70%,100%,100%,100%,100%,100%,73%,100%,93%
COc1cccc(-n2ncc3c(N/N=C/c4ccncc4)ncnc32)c1 [GW784752X],99%,83%,96%,100%,46%,100%,84%,89%,38%,100%,100%,91%,100%,100%,35%,99%,100%,100%,100%,96%
